HP1b chromo inh = HTS for Inhibitors of HP1-beta Chromodomain Interactions with Methylated Histone Tails | AlphaScreen HP1-beta / biotin-H3K9me3 peptide binding | Potency, µM (top dose mostly 114 µM), usual class: inhibitors | 390,000 compounds, 0.56% hits; also: nearly all actives have a fitted effect of over 70% in size
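Compound inhibition of the preformed complex between 50 nM HP1-beta and 50 nM biotinylated H3K9me3 peptide was read by AlphaScreen. Buffer was PBS pH 7.4 with 0.01% Tween-20. Incubations ran 30 min at room temperature, with 10 ug/mL donor/acceptor beads.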
JMJD2A Tudor = qHTS Assay for Inhibitors of JMJD2A-Tudor Domain. Lysine-specific demethylase 4A (Homo sapiens), O75164. Potency, µM (top dose mostly 114 µM), hits mostly inhibitors. AlphaScreen JMJD2A-Tudor / H3K4me3 peptide binding. AID 504339, 2011. 390,000 compounds, 4.4% hits; also: nearly all actives have a fitted effect of over 50% in size
BAZ2B block = qHTS Assay for Inhibitors of BAZ2B. Bromodomain adjacent to zinc finger domain protein 2B (Homo sapiens), Q9UIF8. AlphaScreen BAZ2B-H3K14Ac peptide displacement. Potency, µM (highest dose often 114 µM), usual class: inhibitors. 360,000 compounds, 4.4% hits; also: nearly all actives have a fitted effect of over 60% in size
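Protein-peptide AlphaScreen: BAZ2B 50 nM, b-H3K14Ac 50 nM, 1x PBS pH 7.4 + 0.01% Tween-20. Preincubation 30 min RT; cpd 30 min RT (top 110 uM); beads 20 min RT, light-protected.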
G9a block = qHTS Assay for Inhibitors of Histone Lysine Methyltransferase G9a; Histone-lysine N-methyltransferase EHMT2 (Homo sapiens), Q96KQ7; Potency, µM (titrated, usually from 102 µM), actives largely listed as inhibitors; G9a H3K9 monomethylation, AlphaScreen, 2 h; 350,000 compounds, 8.8% hits; also: nearly all actives have a fitted effect of over 75% in size
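Readings reflect AlphaScreen signal from monomethyl-H3K9 antibody detection. HMT at 20 nM; substrate b-H3K9 500 nM; cofactor SAM 20 uM; 2 h RT reaction; compounds tested as titrations in qHTS with 15 min preincubation.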
L3MBTL1 inh = qHTS Assay for the Inhibitors of L3MBTL1; AlphaScreen L3MBTL1–H3K9me1 peptide binding; Potency, µM (series often up to 57.1 µM), actives largely listed as inhibitors; 230,000 compounds, 0.66% hits; AID 485360, 2010; also: nearly all actives have a fitted effect of over 60% in size
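First, the protein-peptide complex forms for 30 min at room temperature (L3MBTL1 50 nM, biotinylated H3K9me1 peptide 75 nM). Next, compounds are pin-transferred and incubated 30 min. Finally, AlphaScreen beads are added and read after 30 min.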
GLS inhibitor = qHTS for Inhibitors of Glutaminase (GLS); AID 624170, 2012; 410,000 compounds, 0.21% hits; GLS enzymatic activity, qHTS titration; Glutaminase kidney isoform, mitochondrial (Homo sapiens), O94925; Potency, µM (titrated, usually from 45.5 µM), actives largely listed as inhibitors
Target sequence (O94925 whole entry, looked up, canonical isoform): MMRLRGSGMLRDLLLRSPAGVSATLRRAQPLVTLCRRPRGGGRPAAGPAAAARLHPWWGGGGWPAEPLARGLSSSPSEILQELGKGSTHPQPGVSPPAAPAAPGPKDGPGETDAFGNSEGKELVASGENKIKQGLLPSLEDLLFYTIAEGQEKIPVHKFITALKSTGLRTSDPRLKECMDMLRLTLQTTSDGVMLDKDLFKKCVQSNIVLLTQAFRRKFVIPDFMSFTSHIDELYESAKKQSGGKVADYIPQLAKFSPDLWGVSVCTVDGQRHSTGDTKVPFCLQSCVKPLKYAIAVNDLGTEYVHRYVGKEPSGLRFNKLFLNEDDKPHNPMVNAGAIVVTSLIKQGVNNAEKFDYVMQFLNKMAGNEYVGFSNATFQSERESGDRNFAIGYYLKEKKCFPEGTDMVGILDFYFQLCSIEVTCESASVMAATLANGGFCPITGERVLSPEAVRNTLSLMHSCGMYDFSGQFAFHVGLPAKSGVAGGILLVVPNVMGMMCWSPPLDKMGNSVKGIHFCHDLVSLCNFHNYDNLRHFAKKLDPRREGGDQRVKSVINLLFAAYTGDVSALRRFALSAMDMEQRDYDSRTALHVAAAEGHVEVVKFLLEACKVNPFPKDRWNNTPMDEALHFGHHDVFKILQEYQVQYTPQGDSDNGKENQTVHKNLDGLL
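hKGA in 45 mM KH2PO4 (pH 8.2), 0.02% Tween-20 with compound, then 1mM L-Glutamine (stock as added) plus glutamate oxidase/HRP/Amplex red coupling mix. Fluorescence read initially and after 30 min at RT; signal change reflects glutamate formation.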
Numbers stand for hits; - = inactive; ? = inconclusive; . = not tested or not shown; ! = not confirmed by another sample; [ ] = remark or other dose. Compounds with a hit are over-represented: about 10% of the library has one in this group of screens. Calls follow the shape of the dose curve; as a rule, active = well fitted curve in the direction sought with a large enough effect; inconclusive = small, poorly fitted or top-dose-only effect, or another doubt; inactive = no such curve, though single readings can be large; an effect the other way counts as inactive or inconclusive.

SMILES	HP1b chromo inh	JMJD2A Tudor	BAZ2B block	G9a block	L3MBTL1 inh	GLS inhibitor
CCCN1C(C(=O)c2ccccc2)=C(OC(=O)COc2ccc(C)cc2)c2ccccc2S1(=O)=O	-	?	?	?	.	-
C/C(=N\Nc1ccc([N+](=O)[O-])cc1)c1ccc(N)cc1	-	?	-	7.1µM	-	-
O=[N+]([O-])c1ccc(N2CCN(Cc3ccc([N+](=O)[O-])o3)CC2)cc1	?	20µM	32µM	?	-	-
COC(=O)C1=C(C)N(CC(C)C)C(=O)C1	-	-	-	40µM	.	-
Cc1cccc(CN2CCN(CC(=O)NCc3ccc(Cl)cc3)C2=O)c1	-	-	-	-	.	-
COC(=O)C(Cc1ccccc1)NC(=O)c1cc(=O)[nH]c2ccccc12 (stereo not given)	-	-	-	-	-	-
CN1CCc2nc3sc(C(=O)Nc4cccc(C#N)c4)c(N)c3cc2C1	-	?	?	16µM	.	-
O=S(=O)(Nc1ccccc1)c1cccc2nsnc12	?	?	50µM	?	-	-
COc1ccc(CN2CCN(Cc3ccco3)CC2)cc1	20µM	4µM	20µM	?	.	-
CCOc1ccc(CNC(=O)c2ccc3c(c2)nc2n3CCCCC2)cc1	-	-	-	-	.	-
CC1=NN(C(N)=S)C(=O)C1N=Nc1ccccc1 (stereo not given)	-	-	-	-	-	-
CC(C)(C)OC(=O)N1CCC(c2c(C(=O)NCCN3CCC(Cc4ccccc4)CC3)cnn2-c2ccccc2)CC1	-	-	-	?	.	-
CCOC(=O)c1ccc2c(c1)N(Cc1cccc([N+](=O)[O-])c1)C(=O)c1ccccc1S2	-	-	-	-	.	-
COc1ccc(OC)c(NC(=O)NNS(=O)(=O)c2ccc(C)cc2C)c1	-	-	-	-	.	-
CCOc1ccccc1NS(=O)(=O)c1ccc2c(c1)CC(C)N2C(=O)C1CC1 (stereo not given)	-	-	-	-	.	-
O=S(=O)(Nc1ccn(-c2ccccc2)n1)c1ccc(Br)cc1	-	-	-	14µM	-[11.4 µM]	-
COc1ccc(OC)c2[nH]c(C(=O)O)cc12	-	89µM	-	?	-	-
CC(=O)n1cc(N(C(=O)CCl)c2ccc([N+](=O)[O-])cc2)c2ccccc21	-	-	-	50µM	-	-
CCOc1ccc(NC(=O)Cn2nnc(-c3nc(-c4ccncc4)no3)c2N)cc1	-	-	-	-	.	-
COc1ccc(C(C)C(=O)c2ccc(O)cc2O)cc1 (stereo not given)	.	.	.	-[2.33 µM]	.	.
CC(C)(C)c1ccc(C(=O)N2CCNCC2)cc1	-	-	-	-[12.7 µM]	.	-
COc1ccc(C2Nc3ccc(NC(=O)CO)cc3C(=O)N2Cc2cccc(Cl)c2)cc1COc1ccc(NC(C)=O)cc1 (stereo not given)	-	56µM	.	.	.	.
Cc1ccc(C)c(SC2=NS(=O)(=O)c3ccccc32)c1	.	-	.	.	.	.
CCC(=O)N(CCC(c1ccccc1)c1ccco1)Cc1cccs1 (stereo not given)	-	-	?	-[0.501 µM]	-	-
O=C(O)c1cccc(NC(=O)c2ccc3c(c2)C(=O)N(Cc2ccco2)C3=O)c1	-	-	?	.	-	?
SMILES	HP1b chromo inh	JMJD2A Tudor	BAZ2B block	G9a block	L3MBTL1 inh	GLS inhibitor
Cc1nn(C)c(C(=O)Nc2ccc(Cl)c([N+](=O)[O-])c2)c1Cl	-	-	-	16µM	-	-
CCCCC(=Nc1ccc(N)cc1)C1=C(O)C(C(=O)OC)C(C)(C)CC1=O (stereo not given)	-	?	56µM	1µM	.	-
COc1ccc(N2CCN(C(CNC(=O)C(=O)NCc3ccc(F)cc3)c3cccnc3)CC2)cc1 (stereo not given)	-	-	-	-	.	-
CCNc1sc(C(=O)c2cccs2)c(N)c1C#N	-	-	-	-[12.7 µM]	-[11.4 µM]	-
Cc1ccccc1OCc1n[nH]c(=S)n1Cc1ccccc1	-	-	-	8.91µM	-	-
COc1cccc2cc(-c3nc4sc5c(c4c(=O)[nH]3)CCC(C(C)(C)C)C5)c(=O)oc12 (stereo not given)	-	-	-	-	.	-
CCCN(Cc1cc2cccc(C)c2[nH]c1=O)C(=O)c1cccc(Cl)c1	-	-	-	-	.	-
COc1ccc(NC(=O)Nc2nc3c(s2)CCCC3)cc1	-	-	-	79µM	-	-
S=c1[nH]cnc2scc(-c3ccc(Cl)cc3)c12	?	-	-	44.7µM	-	?
Cc1ccc(C2=CSC3=NNC4(CCCCC4)NN23)cc1	-	45µM	?	?	-	-
CS(=O)(=O)n1nc(OC(=O)c2cc(Br)ccc2Cl)cc1N	-	-	-	31.6µM	-	-
CCCCCOC(=O)C1=C(C)NC(=O)NC1c1ccc2c(c1)OCO2 (stereo not given)	-	-	-	-	-	-
CCOc1cc(/C=C2/C(=O)N(c3ccccc3)N=C2C)ccc1OC(=O)c1ccco1	-	56µM	45µM	?	-	-
CCN1CCN(C(=O)c2ccc(N3CC4CC(C3)c3cccc(=O)n3C4)c([N+](=O)[O-])c2)CC1 (stereo not given)	-	-	-	56.2µM	.	-
NS(=O)(=O)Nc1c(Br)cc(Br)c2cccnc12	-	?	.	.	.	.
OC(Cn1cnnc1)c1ccccc1 (stereo not given)	22µM	6.3µM	25µM	35µM	.	-
CN1CCN(c2nc(-c3ccc4c(c3)OCO4)nc3ccccc23)CC1	.	.	.	-[0.501 µM]	.	.
CCCC(=O)NC(c1ccc(C)cc1)c1ccc2cccnc2c1O (stereo not given)	-	56µM	14µM	-	-	-
Cc1ccc(/C=C/C(=O)Nc2ccc(N(C)C)cc2)o1	?	50µM	35µM	4µM	-	-
CCCCN1C(=O)/C(=C/C=C2\Oc3ccccc3N2CC)SC1=S	-	-	?	-[0.501 µM]	-	-
CC1CN(CCCCSc2ccccc2)CC(C)O1 (stereo not given)	-	-	-	-	-	-
CCCCN1C(=O)C(O)(c2c(C)[nH]c3ccccc23)c2ccccc21 (stereo not given)	-	-	-	-	.	-
CC1=C(/C=C/C(C)=C/C=C/C(C)=C/C(=O)Nc2ccc(O)cc2)C(C)(C)CCC1	?	50µM	-	13µM!	-	-
C=COCCNC(=S)Nc1cccc(Cl)c1	-	-	-	-	-	-
Cc1cccc(/N=C/c2c(O)cc(C)oc2=O)n1	-	?	-	13µM	?	-
C#CCOCCOCCOCCNc1nc(N2CCN(C(=O)[C@H]([C@@H](C)CC)n3cc(CCCN=C(N)N)nn3)CC2)nc(N2CCN(C(=O)[C@H](CCCCN)n3cc(CC(C)O)nn3)CC2)n1 (stereo not given in full)	-	-	-	-[2.33 µM]	-	-
O=C(COC(=O)c1ccccc1SCC(=O)NC1CCS(=O)(=O)C1)NC1CCS(=O)(=O)C1 (stereo not given)	-	-	-	-	-	-

Source: PubChem BioAssay (National Center for Advancing Translational Sciences (NCATS))
